From PubChem BioAssay come the findings set out here.

“And” between values parts separate entries of the source, which are not always exact repeats. Equal values may be shown once. Values without a mark were called inactive. How the calls were made is not given here.

The target of this experiment is Pantothenate synthetase (Mycobacterium tuberculosis (strain ATCC 25618 / H37Rv)) (UniProt P9WIL5). As to the kind of experiment: Recombinant Mtb pantothenate synthetase (PanC) inhibitors, coupled enzyme, confirmatory (AID 375).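 Further: 0% = full reaction with vehicle and 100% = no enzyme background.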 As to conditions: coupled enzyme assay; at 10 µM, active compounds read high.
Pantothenate synthetase (Mycobacterium tuberculosis (strain ATCC 25618 / H37Rv)), sequence (P9WIL5 whole entry, looked up): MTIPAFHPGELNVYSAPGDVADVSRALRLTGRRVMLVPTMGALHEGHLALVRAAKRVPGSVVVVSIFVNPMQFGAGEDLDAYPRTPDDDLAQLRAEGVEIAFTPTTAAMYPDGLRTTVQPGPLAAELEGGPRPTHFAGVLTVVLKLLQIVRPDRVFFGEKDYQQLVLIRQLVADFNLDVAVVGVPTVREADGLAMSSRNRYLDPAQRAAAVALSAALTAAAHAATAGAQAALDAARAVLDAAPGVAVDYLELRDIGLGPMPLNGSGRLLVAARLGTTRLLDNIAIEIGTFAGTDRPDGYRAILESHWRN
As to `CSCC[C@@H](Nc1nc(-c2ccccc2)nc2c1oc1ccccc12)C(=O)O`, the inhibition was 4%.

As to `c1ccc(CN(CC2=NCCN2)c2ccccc2)cc1`, the inhibition was 0% and 2%.

In the case of `O=C(O)Cn1cc2c(n1)CCCC2`, the inhibition was 0%.

Consider `COCC(=O)N(Cc1nc2ccccc2c(=O)[nH]1)Cc1cccs1`, for which the inhibition was 0%.

For `CN1CCN(C2=Nc3cc(Cl)ccc3Nc3ccccc32)CC1`, the inhibition was 8%.

Consider `CCc1nn2c(N3CCOCC3)cc(C)nc2c1-c1ccc(F)cc1`, for which the inhibition is 0%.

As to `Nc1nc(SCc2ccc(Cl)cc2Cl)n[nH]1`, the inhibition is 5%.
